# Screening data (PubChem BioAssay)
# JMJD2A Tudor inh – inhibitors of human JMJD2A Tudor domain; O75164; AlphaScreen JMJD2A-Tudor / H3K4me3 peptide binding; Potency, µM (doses to about 114 µM), for inactives: top-dose activity change, negative = inhibition, usual class: inhibitors; actives 4.4% (n = 390,000); AID 504339; note: % is set by controls: 0 for no effect and ±100 for the full control effect; nearly all actives have a fitted effect of over 50% in size
# PLK1 PBD inh – PLK1 (human) polo-box domain binding inhibition. P53350. Plk1 PBD binding of FITC phosphopeptide, fluorescence polarization. Potency, µM, without a hit: max response, negative = inhibition, actives largely listed as inhibitors. actives 2.8% (n = 360,000). AID 720504; note: series mostly up to about 57 µM; % is set by controls: 0 for no effect and ±100 for the full control effect; nearly all actives have a fitted effect of over 65% in size
# G9a block – G9a (human) methyltransferase inhibition; Potency, µM (top dose mostly 102 µM), for inactives: at the highest dose activity, negative = inhibition, usual class: inhibitors; AID 504332; Q96KQ7; G9a H3K9 monomethylation, AlphaScreen, 2 h; actives 8.8% (n = 350,000); note: % is set by controls: 0 for no effect and ±100 for the full control effect; nearly all actives have a fitted effect of over 75% in size
#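 Quantitative HTS format: methyltransferase activity on a biotin-tagged H3K9 peptide is measured by AlphaScreen, using a rabbit anti-monomethyl-H3K9 antibody with streptavidin donor and anti-IgG acceptor beads. Final levels are 20 nM enzyme, 500 nM peptide, 20 uM SAM; 2 h RT.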
# BAZ2B block – BAZ2B (human) inhibition | Q9UIF8 | AlphaScreen BAZ2B-H3K14Ac peptide displacement | Potency, µM (highest dose often 114 µM), for inactives: at the top dose activity change, negative = inhibition, usual class: inhibitors | actives 4.4% (n = 360,000) | AID 504333; note: % is set by controls: 0 for no effect and ±100 for the full control effect; nearly all actives have a fitted effect of over 60% in size
#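 Protein-peptide AlphaScreen: BAZ2B 50 nM, b-H3K14Ac 50 nM, 1x PBS pH 7.4 + 0.01% Tween-20. Preincubation 30 min RT; cpd 30 min RT (top 110 uM); beads 20 min RT, light-protected.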
# HP1b binding inh – blocks HP1-beta chromodomain binding to methylated histone tails. actives 0.56% (n = 390,000). Potency, µM (series often up to 114 µM), inactives show top-dose activity change, negative = inhibition, most hits filed as inhibitors. AlphaScreen HP1-beta / biotin-H3K9me3 peptide binding; note: nearly all actives have a fitted effect of over 70% in size
#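 HP1-beta protein (50 nM final) preincubated 30 min at room temperature with biotinylated H3(1-18)K9me3 peptide (50 nM) in PBS pH 7.4, 0.01% Tween-20, then compound added for 30 min. AlphaScreen streptavidin donor/nickel chelate acceptor beads (10 ug/mL final), 30 min dark, luminescence read.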
# ALOX12 inh – blocks human arachidonate 12S-lipoxygenase; P18054; purified 12hLO, xylenol orange hydroperoxide absorbance; Potency, µM (doses to about 108 µM), for the others: top-dose activity change, negative = inhibition, hits mostly inhibitors; actives 1.1% (n = 580,000); note: % is set by controls: 0 for no effect and ±100 for the full control effect
# Target sequence (P18054 whole entry, looked up): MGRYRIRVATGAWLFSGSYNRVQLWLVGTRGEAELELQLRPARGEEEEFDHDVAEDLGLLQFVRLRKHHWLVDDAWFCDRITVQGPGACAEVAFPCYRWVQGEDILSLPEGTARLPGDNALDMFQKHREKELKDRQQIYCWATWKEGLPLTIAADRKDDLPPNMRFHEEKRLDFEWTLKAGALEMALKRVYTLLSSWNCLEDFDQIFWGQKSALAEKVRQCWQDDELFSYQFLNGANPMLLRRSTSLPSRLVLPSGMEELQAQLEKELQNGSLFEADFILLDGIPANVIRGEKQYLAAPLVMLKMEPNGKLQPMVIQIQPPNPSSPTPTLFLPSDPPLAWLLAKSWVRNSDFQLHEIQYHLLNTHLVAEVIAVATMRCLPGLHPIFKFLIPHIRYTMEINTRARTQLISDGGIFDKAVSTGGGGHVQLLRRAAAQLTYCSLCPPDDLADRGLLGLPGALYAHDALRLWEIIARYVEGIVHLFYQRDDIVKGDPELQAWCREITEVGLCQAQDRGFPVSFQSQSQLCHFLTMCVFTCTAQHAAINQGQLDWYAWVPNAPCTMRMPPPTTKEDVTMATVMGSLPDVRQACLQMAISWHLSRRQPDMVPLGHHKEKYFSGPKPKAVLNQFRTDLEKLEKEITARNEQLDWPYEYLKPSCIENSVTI
#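 Hydroperoxide product was detected by ferrous iron/xylenol orange as the 573 to 405 nm absorbance ratio. Arachidonic acid at 40 uM (final) was turned over for 30 min at room temperature by 150 nM human 12hLO, pH 7.0 Hepes buffer, after 15 min compound preincubation.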
# * hit, by the source's call; ? = inconclusive; . = no result shown; ! = a repeat was not active; [ ] = dose if it differs, or a comment. Rows were chosen to be rich in hits. Some 9% of all compounds tested hit in one or more screens of this group. Calls come from the whole dose curve; as a rule, active = well fitted curve in the direction sought with a large enough effect; inconclusive = small, poorly fitted or top-dose-only effect, or another doubt; inactive = no such curve, though single readings can be large; an effect the other way counts as inactive or inconclusive. Potency is the fitted concentration of half-maximal effect.
SMILES,JMJD2A Tudor inh,PLK1 PBD inh,G9a block,BAZ2B block,HP1b binding inh,ALOX12 inh
O=C(O)c1cccc(NS(=O)(=O)c2ccc(-c3ccc(S(=O)(=O)Nc4cccc(C(=O)O)c4)cc3)cc2)c1,-26.8%,-16.4%,50.1µM*,-13.4%,23.9%,-4.5%
COc1ccc(S(=O)(=O)N(C)C)cc1NC(=O)[C@H](Cc1ccccc1)N1C(=O)c2ccccc2C1=O,-7.3%,-2.4%,50.1µM*,3.1%,36.8%,-17.6%
Cc1nnc2sc(-c3csc4c3CCCC4)nn12,-21.3%,-11.4%,-15.9%[12.7 µM],1.4%,11.8%,-8.4%
Cc1cc2c(n1-c1ccc(C(N)=O)cc1)CC(C)(C)CC2=O,-14.4%,-2.6%,-7.0%[59 µM],5.1%,13.5%,0.9%
COc1cc(/C=N/NC(=O)CCn2cnc(-c3ccccc3)c2-c2ccccc2)ccc1O,56.2µM*,1.7%,44.7µM*,44.7µM*,?,-3.1%
O=C(O)c1cccc(Nc2ncnc3ccccc23)c1,79.4µM*,-6.9%,-29.5%[12.7 µM],?,26.2%,?
C#CCOCCOCCOCCNc1nc(N2CCN(C(=O)[C@H](CCC(=O)O)n3cc(CN)nn3)CC2)nc(N2CCN(C(=O)[C@H](CCCCN)n3cc([C@@H](N)CC(N)=O)nn3)CC2)n1,56.2µM*,-14.5%,.,.,46.0%,-10.8%
CCc1ccc(OCC(=O)Nc2ncn[nH]2)c(Br)c1,-6.0%,.,-17.8%[59 µM],89.1µM*,47.3%,5.5%
CCc1cccc(NS(=O)(=O)c2ccc3c(c2)N(CC(=O)OC)C(=O)CS3)c1,-5.2%,.,0.9%[59 µM],-24.6%,37.4%,-25.4%
Cc1cccc2cc(C#N)c(SCC#N)nc12,-31.7%,?,25.1µM*,1.3%,9.5%,-14.4%
COC(=O)c1cnc(NNC(=O)c2ccc([N+](=O)[O-])cc2)nc1C(F)(F)F,-21.9%,-8.4%,2.0%,3.3%,9.9%,465.5%
CCN1C(=O)/C(=C/c2cnn(CC)c2C)SC1=S,-13.4%,-13.2%,-5.4%[59 µM],-34.3%,4.6%,-10.6%
CCN(CC)S(=O)(=O)c1cccc(N=Nc2sc(N)nc2C)c1,35.5µM*,-17.0%,39.8µM*,11.2µM*,?,2.8%
CC(=O)N1CCN(C(=O)CCN(c2ccccc2)S(=O)(=O)c2ccc(C)cc2)CC1,-13.9%,-10.6%,-6.7%[0.501 µM],-3.2%,0.8%,-12.0%
C/C(Nc1ccccc1)=C(/C#N)C(N)=O,-5.1%,-0.4%,-7.4%,2.8%,29.5%,-21.4%
COc1ccccc1CN1C(=O)[C@H]2Cc3c([nH]c4ccccc34)C(C)(C)N2C1=O,-21.8%,.,.,.,40.2%,10.1%
Cc1ccc2c(=O)cc(C(=O)Nc3ccc(S(=O)(=O)N(C)Cc4ccccc4)cc3)oc2c1C,-14.2%,.,?,16.0%,65.2%,-23.9%
COC(=O)c1cc(Cl)ccc1NC(=O)CSc1ncc(S(=O)(=O)c2ccc(Br)cc2)c(=O)[nH]1,-24.6%,.,-16.3%[59 µM],79.4µM*,6.0%,?
Cc1cc(-c2nc3c4c5c(sc4[nH]c(=O)n3n2)CCC5)c(C)o1,?,?,?,50.1µM*,?,.
CC(=O)n1c2ccccc2c2nc(NC(C)C)sc21,50.1µM*,26.7µM*,?,50.1µM*,?,?
O=C(CN1CCN(Cc2ccc3c(c2)OCO3)CC1)Nc1ccc2c(c1)OCCO2,-20.9%,-7.2%,-3.3%[12.7 µM],-0.4%,7.9%,465.0%
CC(=O)c1ccc(N2CCN(c3ncnc4c3c(-c3ccccc3)cn4-c3ccc(C)c(Cl)c3)CC2)cc1,-26.0%,.,8.2%[59 µM],-19.2%,-8.2%,-2.9%
CCN(CC)CCC(c1ccc(N(C)C)cc1)c1c(OC)cc(OC)c2ccc(=O)oc12 (configuration not stated),44.7µM*,4.1%,?,39.8µM*,-27.4%,-11.5%
O=[N+]([O-])c1ccccc1NCc1c(O)ccc2ccccc12,44.7µM*,-26.2%,?,35.5µM*,?,?
Cc1cc(C)c2ccc(C)[n+]([O-])c2c1O,-16.3%,-9.3%,12.6µM*,?,8.3%,0.0%
SMILES,JMJD2A Tudor inh,PLK1 PBD inh,G9a block,BAZ2B block,HP1b binding inh,ALOX12 inh
COc1ccccc1CN1CCSCC1,6.31µM*,-12.9%,?,50.1µM*,70.8µM*,?
C=CCOc1cccc(C2C(C(=O)c3ccco3)=C(O)C(=O)N2Cc2ccco2)c1 (configuration not stated),-35.9%,-22.6%,44.7µM*,-37.4%,4.5%,44.7µM*
COc1ccc(OCCn2cc(C=O)c3ccccc32)cc1,2.1%,-3.1%,.,-3.4%,44.5%,3.1%
OCc1ccc(CN2C[C@H](O)C[C@H]2c2nc(-c3ccc(F)cc3)no2)o1,.,.,.,.,.,25.1µM*
Cc1ccc(NC(=O)C2=Cc3sc4c(c3CS2)CCCC4)cc1C,.,.,.,.,.,7.08µM*
Cc1ccc(C(=O)N2CC(Oc3ccc(F)c(F)c3)C2)cc1,.,.,.,.,.,4.3%[6.33 µM]
COc1ccc(-c2cccc(NC(=O)c3ccco3)c2)nn1,-21.4%,-8.0%,50.1µM*,-17.5%,8.4%,-25.2%
N=C(N)SCC1=CCS(=O)(=O)C1,-10.3%,-5.5%,9.3%,-0.1%,45.9%,0.0%
O=C(CCC[C@@H]1[C@H]2CCCN3CCC[C@@H](CN1C(=O)c1cc(F)ccc1F)[C@@H]23)Nc1ccccc1,.,.,.,.,.,-2.9%
CCOC(=O)C1CCCCN1Cc1cc(Cl)ccc1O (configuration not stated),16.4%,-3.0%,-11.0%[59 µM],17.2%,84.8%,?
CN1Cc2c(N3CCOCC3)nc(SCCC#N)c(C#N)c2CC1(C)C,-17.6%,-9.7%,4.9%[12.7 µM],-3.5%,5.1%,23.3%
COc1cccc(NC(=S)/C(=C(\[O-])c2ccc([N+](=O)[O-])cc2)[n+]2ccccc2)c1,-17.6%[11.4 µM],7.52µM*,44.7µM*,50.1µM*,-9.2%,9.6%
CCOc1ccc(C2CCCN2S(=O)(=O)c2cc(F)cc(F)c2)cc1 (configuration not stated),.,.,.,.,.,-11.8%
CCn1ccnc1CNC(=O)C1(N2C[C@@H](C)O[C@@H](C)C2)Cc2ccccc2C1,.,.,.,.,.,143.9%
CCCCNC(=S)N/N=C/c1cc(C)ccc1C,-9.7%,-2.9%,13.4%,-7.9%,8.7%,50.1µM*
Cc1ccc(S(=O)(=O)NNc2nc3ccccc3nc2C(F)(F)F)cc1,35.5µM*,8.44µM*,1.41µM*,44.7µM*,-84.7%,?
CC12CCCC(=O)C1CCC(=Cc1ccco1)C2=O (configuration not stated),.,-16.0%,.,.,.,-17.3%
Cc1c(NC(=O)CN2CC(C)OC(C)C2)c(=O)n(-c2ccccc2)n1C (configuration not stated),11.2µM*!,-11.3%,15.8µM*,20µM*,56.2µM*!,?
